Among the data in PubChem BioAssay (NCI) are growth values, retold here.

Each structure is given as a SMILES string. About 83,000 compounds went through this panel and 20% of them were active in at least one assay; those are over-represented in the sample as a whole.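 Assay: single dose, 48 h. Readout: percent growth (0 = no net growth; negative = cell death). Active: <10.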 Values without a mark were called inactive. Active and inactive are the calls of the source.

Test systems include SK-MEL-2 melanoma; EKVX NSCLC; SN12C renal; UO-31 renal; TK-10 renal; ACHN renal; CAKI-1 renal; A498 renal; CCRF-CEM leukemia; SR leukemia; RPMI-8226 leukemia; OVCAR-8 ovarian; OVCAR-4 ovarian; SK-OV-3 ovarian; IGROV1 ovarian; OVCAR-3 ovarian; HS 578T breast; NCI/ADR-RES ovarian; OVCAR-5 ovarian.
What all share (experiment): NCI-60 one-dose screen, 48 h (100 = growth as untreated, 0 = no growth, -100 = all killed)
What all share (conditions): 10 µM unless noted

As to `COc1cc(N=Nc2ccc(N)cc2)c(OC)cc1N=Nc1ccccc1.[Cl][Zn][Cl]`, the growth in the test on SK-MEL-2 melanoma is 112%; with EKVX NSCLC it was 103%; with SN12C renal it was 102%; in the test with UO-31 renal, 53.1%; in the test with TK-10 renal it was 140%; with ACHN renal, 91.1%. Also, the growth is 75.1% in the test on CAKI-1 renal; 116% with A498 renal; 106% with CCRF-CEM leukemia; 93.2% in the test on SR leukemia; 90.9% in the test on RPMI-8226 leukemia; 98.8% with OVCAR-8 ovarian. In addition, the growth was 92.3% in the test on OVCAR-4 ovarian; 96.5% in the test on SK-OV-3 ovarian; 47.6% in the test on IGROV1 ovarian; 99.8% in the test on OVCAR-3 ovarian; 107% with HS 578T breast; 95.8% with NCI/ADR-RES ovarian.

For the compound `CC(C)CCC[C@@H](C)[C@H]1CC[C@H]2[C@@H](Nc3ccc(O)cc3)CCC[C@]12C`, the growth in the test with SK-MEL-2 melanoma was 86.1%; in the test with EKVX NSCLC, 109%; in the test on SN12C renal, 108%; with UO-31 renal it was 7.74% (active); in the test with TK-10 renal, 83%; in the test on ACHN renal it was 78.8%. Also, the growth is 37.7% with CAKI-1 renal; 67.6% in the test with A498 renal; 32.2% with CCRF-CEM leukemia; 71.8% in the test on SR leukemia; 96.6% with RPMI-8226 leukemia; 97.6% with OVCAR-8 ovarian. For the same compound, the growth in the test on OVCAR-5 ovarian was 114%; in the test on OVCAR-4 ovarian, -73.1% (active); with SK-OV-3 ovarian, 75.3%; in the test with IGROV1 ovarian it was 38.8%; with OVCAR-3 ovarian it was 84.8%; in the test on HS 578T breast it was 104%. Besides, in the test on NCI/ADR-RES ovarian, the growth is 71.4%.

With `O=Cc1ccc(O)c2ncccc12`, the growth with SK-MEL-2 melanoma is 71.2%; with EKVX NSCLC it was 66.1%; in the test on SN12C renal it was 35.2%; in the test with UO-31 renal, 34.8%; with TK-10 renal, 94%; in the test on ACHN renal, 110%. The growth in the test with CAKI-1 renal was 48.6%; in the test with A498 renal it was 106%; in the test with CCRF-CEM leukemia, -40.7% (active); in the test with SR leukemia, -41.3% (active); in the test on RPMI-8226 leukemia, -39.8% (active); in the test with OVCAR-8 ovarian, 9.03% (active). Besides, the growth in the test on OVCAR-5 ovarian is 50.3%; with OVCAR-4 ovarian, 5.69% (active); in the test with SK-OV-3 ovarian it was 97.7%; with IGROV1 ovarian it was 4% (active); in the test on OVCAR-3 ovarian, -15.2% (active); in the test with NCI/ADR-RES ovarian, -1% (active).

As to `Cc1nn(-c2ccccc2)c2nc3c(c(-c4ccc(Cl)cc4)c12)CNC1(CCSCC1)N3`, the growth in the test on SK-MEL-2 melanoma is 134%; in the test on EKVX NSCLC, 94%; with SN12C renal, 108%; in the test on UO-31 renal, 94.9%; in the test with TK-10 renal, 107%; in the test on ACHN renal, 103%. Moreover, the growth with CAKI-1 renal was 95.4%; in the test with A498 renal, 89.1%; with CCRF-CEM leukemia, 118%; in the test with SR leukemia, 96.8%; with RPMI-8226 leukemia, 109%; with OVCAR-8 ovarian, 105%. Also, the growth was 98.2% with OVCAR-5 ovarian; 98.9% in the test on OVCAR-4 ovarian; 98.9% in the test on SK-OV-3 ovarian; 99.1% in the test on IGROV1 ovarian; 104% with OVCAR-3 ovarian; 99.8% in the test with HS 578T breast. For the same compound, the growth with NCI/ADR-RES ovarian is 97.3%.

As for `CCCCn1c(=O)c2c(nc3n2CCCN3CCc2ccc(OCC(=O)NCCN(CC)CC)cc2)n(CCCC)c1=O`, the growth in the test on SK-MEL-2 melanoma was 73.8%; with EKVX NSCLC it was 70.5%; in the test with SN12C renal, 64.6%; in the test with UO-31 renal it was 43.2%; with TK-10 renal, 71.7%; in the test with ACHN renal, 78.3%. The growth was 77.6% with CAKI-1 renal; 1.86% (active) in the test on A498 renal; 24.6% in the test with CCRF-CEM leukemia; -22% (active) in the test with SR leukemia; 61.5% in the test on RPMI-8226 leukemia; 60.8% with OVCAR-8 ovarian. In addition, the growth in the test with OVCAR-4 ovarian was 52.3%; with SK-OV-3 ovarian, 51.8%; in the test with IGROV1 ovarian, 59.3%; in the test with OVCAR-3 ovarian, 71.2%; in the test on HS 578T breast, 20.8%; with NCI/ADR-RES ovarian, 60.7%.

Turning to `COc1ccc(-c2ccc3c(c2)sc2nc(-c4ccc(F)cc4)cn23)cc1`, the growth is 73.4% in the test on SK-MEL-2 melanoma; 82.6% in the test on EKVX NSCLC; 87.9% in the test on SN12C renal; 81% in the test with UO-31 renal; 75.6% in the test with TK-10 renal; 92.9% in the test with ACHN renal. The growth with CAKI-1 renal was 100%; in the test on A498 renal it was 76.8%; in the test with CCRF-CEM leukemia it was 98.8%; in the test with SR leukemia, 93.4%; in the test with RPMI-8226 leukemia, 76.7%; in the test on OVCAR-8 ovarian, 68.5%. Further, the growth in the test on OVCAR-5 ovarian was 70.7%; with SK-OV-3 ovarian it was 84.2%; in the test with IGROV1 ovarian, 100%; in the test on OVCAR-3 ovarian, 88%; in the test with HS 578T breast it was 99.2%; with NCI/ADR-RES ovarian it was 85.5%.
